“And” between values parts separate entries of the source, which are not always exact repeats. Equal values may be shown once. Records with an inconclusive call do not appear. Some structures have more than one record in an assay (separate samples or runs), and their calls can disagree. The source made the active and inactive calls. Calls come from the whole dose curve; as a rule, active = well fitted curve in the direction sought with a large enough effect in the repeat runs; inconclusive = weak or mixed curves; inactive = no such curve, though single readings can be large; an effect the other way counts as inactive or inconclusive.
Experiments:
[1] = Caspase-3/7 induction in CHO-K1 cells by small molecules, qHTS cell viability counter screen (AID 1346979); note: nearly all actives have a fitted effect of over 35% in size; note: potency is the fitted concentration of half-maximal effect
Method in brief: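 Cells (CHO-K1, wild type) are plated at 1,500 per well and incubated 5hr. Test compounds in DMSO are then pinned in, followed by 16hr at 37C and 5% CO2. Viability is read by CellTiter-Fluor fluorescence after 1hr.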

[2] = Caspase-3/7 induction in CHO-K1 cells by small molecules, qHTS assay (AID 1346980); note: nearly all actives have a fitted effect of over 15% in size
Method in brief: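 Wild-type cells were seeded at 1,500 per well and settled 5 hr at 37 C, 5% CO2, then exposed to DMSO-dissolved compounds for 17 hr. Caspase-Glo 3/7 reagent was added, and luminescence was read after 30min at room temperature.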

[3] = Caspase-3/7 induction in HepG2 cells by small molecules, qHTS cell viability counter screen (AID 1346981); note: nearly all actives have a fitted effect of over 30% in size; note: potency is the fitted concentration of half-maximal effect
Method in brief: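 HepG2, WT, 2,000 cells/well; 5 hr pre-incubation 37 C/5% CO2; compound pin-transferred from DMSO; 16 hr exposure; CellTiter-Fluor, 1 hr; fluorescence read.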

[4] = biological target: Nuclear receptor subfamily 1 group I member 2 (Homo sapiens) (UniProt O75469); experiment: Human pregnane X receptor (PXR) small molecule agonists, qHTS assay (AID 1346982); note: nearly all actives have a fitted effect of over 35% in size; note: potency is the fitted concentration of half-maximal effect
Method in brief: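 Luciferase signal from ONE-Glo (30 min, room temperature) measured activation of hPXR-driven CYP3A4 reporter expression in PXR-Luc HepG2 cells treated with compounds for 24 hr at 37 C.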

[5] = biological target: Nuclear receptor subfamily 1 group I member 2 (Rattus norvegicus) (UniProt Q9R1A7); experiment: Rat pregnane X receptor (rPXR) activation by small molecules, qHTS assay (AID 1346983); settings: rPXR luciferase reporter cells, One-Glo luminescence, 24 h; stronger effect = higher value; note: nearly all actives have a fitted effect of over 20% in size
Method in brief: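 Cell-based rPXR luciferase reporter assay, 2,000 cells per well, rested 5hr at 37 C before compound addition in DMSO, then 24 hr at 37 C. One-Glo reagent was added and luminescence read after 30 min at room temperature.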

[6] = biological target: Nuclear receptor subfamily 1 group I member 2 (Homo sapiens) (UniProt O75469); experiment: CYP3A4 induction through human pregnane X receptor (PXR) by small molecules, qHTS assay (AID 1346984); note: nearly all actives have a fitted effect of over 40% in size
Method in brief: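 Luminescence readout: luciferase signal after One-Glo (30 min, room temperature), following 3 h at 37C with 3uM final Luciferin-IPA P450 substrate. Cells were DPX-2 (HepG2, PXR/CYP3A4-luc co-transfected) dosed for 24 h.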

[7] = biological target: Nuclear receptor subfamily 1 group I member 2 (Homo sapiens) (UniProt O75469); experiment: Human pregnane X receptor (PXR) activation by small molecules, qHTS assay (AID 1346985); note: nearly all actives have a fitted effect of over 40% in size
Method in brief: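 DPX-2 cells (HepG2 co-transfected with a PXR response element and a CYP3A4-promoter luciferase construct) were seeded at 2,000 per well, rested 5 hr at 37C, then exposed to DMSO-dissolved compounds for 24 hr. Activation was read as luciferase luminescence.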

[8] = biological target: Cytochrome P450 2D6 (Homo sapiens) (UniProt P10635); experiment: Cytochrome P450 Family 2 Subfamily D Member 6 (CYP2D6) small molecule antagonists: luciferase reporter qHTS assay (AID 1671196); note: nearly all actives have a fitted effect of over 50% in size; note: potency is the fitted concentration of half-maximal effect
Method in brief: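 Read-out is luminescence from luciferin formed by CYP2D6 turnover of a proluciferin substrate, recorded as relative luminescence units. Reactions ran 1 h at room temperature after NADPH regeneration solution was added.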

[9] = biological target: Cytochrome P450 2C19 (Homo sapiens) (UniProt P33261); experiment: Cytochrome P450 Family 2 Subfamily C Member 19 (CYP2C19) small molecule antagonists: luciferase reporter qHTS assay (AID 1671197); note: nearly all actives have a fitted effect of over 65% in size; note: potency is the fitted concentration of half-maximal effect
Method in brief: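 P450-Glo CYP2C19 screening system; proluciferin substrate; DMSO compound stocks; 10 min RT preincubation; NADPH regeneration, 1 h at 37C; luciferin detection reagent, 20 min RT; luminescence as RLU.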

[10] = biological target: Cytochrome P450 1A2 (Homo sapiens) (UniProt P05177); experiment: Cytochrome P450 Family 1 Subfamily A Member 2 (CYP1A2) small molecule antagonists: luciferase reporter qHTS assay (AID 1671199); note: nearly all actives have a fitted effect of over 50% in size; note: potency is the fitted concentration of half-maximal effect
Method in brief: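 P450-Glo CYP1A2, 1536-well qHTS: enzyme/proluciferin substrate + cpd (DMSO), 10 min RT; NADPH regen, 1 h RT; detection reagent, 20 min; luminescence, RLU.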

[11] = biological target: Voltage-gated inwardly rectifying potassium channel KCNH2 (Homo sapiens) (UniProt Q12809); experiment: Human Ether-a-go-go-Related Gene (hERG) channel small molecule antagonists: fluorescence cell-based qHTS assay (AID 1671200); note: nearly all actives have a fitted effect of over 50% in size; note: potency is the fitted concentration of half-maximal effect
Method in brief: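 Channel function was assessed by thallium flux. Cells seeded the previous day and kept at 37 C took up FluxOR II dye over 1 h in the dark at room temperature, then sat another 10 min before stimulation.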

[12] = biological target: Cytochrome P450 3A4 (Homo sapiens) (UniProt P08684); experiment: Cytochrome P450 Family 3 Subfamily A Member 4 (CYP3A4) small molecule antagonists: luciferase reporter qHTS assay (AID 1671201); note: series mostly up to about 120 µM; nearly all actives have a fitted effect of over 50% in size
Method in brief: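 Compounds in DMSO were pin-transferred onto CYP3A4 enzyme-substrate mix and held 10 min at room temperature. NADPH regenerating solution started the reaction for 1 h; luciferin detection reagent stopped it, and luminescence was read after 20 min.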

[13] = biological target: Cytochrome P450 2C9 (Homo sapiens) (UniProt P11712); experiment: Cytochrome P450 Family 2 Subfamily C Member 9 (CYP2C9) small molecule antagonists: luciferase reporter qHTS assay (AID 1671198); note: nearly all actives have a fitted effect of over 50% in size; note: potency is the fitted concentration of half-maximal effect
Method in brief: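 CYP2C9 activity was measured with a P450-Glo proluciferin substrate. Enzyme–substrate mix was held with compound for 10 min at room temperature, then NADPH regeneration solution was added for 1 h at 37C. Luciferin product was read as luminescence.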
% is set by controls: 0 for no effect and ±100 for the full control effect.

Chain of Cytochrome P450 2D6 (Homo sapiens) (P10635 whole entry, looked up): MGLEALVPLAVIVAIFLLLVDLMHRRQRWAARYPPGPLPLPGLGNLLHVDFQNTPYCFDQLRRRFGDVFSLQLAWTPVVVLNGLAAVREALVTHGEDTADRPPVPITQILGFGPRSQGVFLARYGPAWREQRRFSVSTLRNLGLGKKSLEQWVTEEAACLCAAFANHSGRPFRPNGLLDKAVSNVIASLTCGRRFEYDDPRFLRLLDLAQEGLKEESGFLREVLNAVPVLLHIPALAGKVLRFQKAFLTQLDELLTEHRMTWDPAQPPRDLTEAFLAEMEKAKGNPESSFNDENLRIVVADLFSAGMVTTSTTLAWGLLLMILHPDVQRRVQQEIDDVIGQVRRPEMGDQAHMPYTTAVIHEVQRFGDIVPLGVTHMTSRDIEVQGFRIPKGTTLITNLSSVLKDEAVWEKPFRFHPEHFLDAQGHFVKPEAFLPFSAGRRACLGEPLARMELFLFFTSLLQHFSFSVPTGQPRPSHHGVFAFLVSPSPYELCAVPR
Chain of Cytochrome P450 2C9 (Homo sapiens) (P11712 whole entry, looked up): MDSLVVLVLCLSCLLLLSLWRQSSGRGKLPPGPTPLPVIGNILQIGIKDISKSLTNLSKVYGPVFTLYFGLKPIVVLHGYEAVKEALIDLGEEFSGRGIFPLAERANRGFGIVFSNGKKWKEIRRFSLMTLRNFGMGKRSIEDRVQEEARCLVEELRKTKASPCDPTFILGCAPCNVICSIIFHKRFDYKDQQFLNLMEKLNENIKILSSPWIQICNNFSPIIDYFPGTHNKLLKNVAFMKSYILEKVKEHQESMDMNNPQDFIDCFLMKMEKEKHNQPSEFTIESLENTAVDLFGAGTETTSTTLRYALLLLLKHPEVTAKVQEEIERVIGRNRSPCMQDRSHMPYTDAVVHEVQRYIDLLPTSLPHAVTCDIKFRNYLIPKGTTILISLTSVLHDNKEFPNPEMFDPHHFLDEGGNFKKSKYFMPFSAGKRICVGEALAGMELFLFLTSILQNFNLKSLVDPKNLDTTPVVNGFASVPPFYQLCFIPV
Chain of Nuclear receptor subfamily 1 group I member 2 (Rattus norvegicus) (Q9R1A7 whole entry, looked up): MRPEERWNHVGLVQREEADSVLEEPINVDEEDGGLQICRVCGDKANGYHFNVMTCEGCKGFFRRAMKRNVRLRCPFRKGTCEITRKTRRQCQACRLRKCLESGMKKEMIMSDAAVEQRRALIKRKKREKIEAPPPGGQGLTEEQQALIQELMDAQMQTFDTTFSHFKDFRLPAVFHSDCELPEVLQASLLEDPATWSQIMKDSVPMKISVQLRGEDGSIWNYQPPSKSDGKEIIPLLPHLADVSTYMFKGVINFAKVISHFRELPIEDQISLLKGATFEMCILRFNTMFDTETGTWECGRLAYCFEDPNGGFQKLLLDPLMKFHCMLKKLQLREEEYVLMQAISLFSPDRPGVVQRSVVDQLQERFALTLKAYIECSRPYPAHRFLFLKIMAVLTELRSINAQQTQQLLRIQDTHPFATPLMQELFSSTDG
Chain of Cytochrome P450 2C19 (Homo sapiens) (P33261 whole entry, looked up): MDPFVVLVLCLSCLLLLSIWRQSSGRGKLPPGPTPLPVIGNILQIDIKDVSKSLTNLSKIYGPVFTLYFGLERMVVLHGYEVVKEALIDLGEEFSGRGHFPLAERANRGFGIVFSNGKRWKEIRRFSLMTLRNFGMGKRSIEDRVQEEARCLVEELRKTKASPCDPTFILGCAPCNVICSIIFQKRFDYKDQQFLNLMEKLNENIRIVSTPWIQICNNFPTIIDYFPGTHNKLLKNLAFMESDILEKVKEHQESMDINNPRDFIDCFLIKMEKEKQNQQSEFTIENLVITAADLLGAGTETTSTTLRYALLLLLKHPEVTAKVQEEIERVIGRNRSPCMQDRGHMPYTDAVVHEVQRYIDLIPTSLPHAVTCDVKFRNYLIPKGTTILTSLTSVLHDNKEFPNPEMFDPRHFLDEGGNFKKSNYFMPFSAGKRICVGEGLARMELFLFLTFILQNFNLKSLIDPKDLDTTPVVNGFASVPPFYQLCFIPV
Chain of Cytochrome P450 1A2 (Homo sapiens) (P05177 whole entry, looked up): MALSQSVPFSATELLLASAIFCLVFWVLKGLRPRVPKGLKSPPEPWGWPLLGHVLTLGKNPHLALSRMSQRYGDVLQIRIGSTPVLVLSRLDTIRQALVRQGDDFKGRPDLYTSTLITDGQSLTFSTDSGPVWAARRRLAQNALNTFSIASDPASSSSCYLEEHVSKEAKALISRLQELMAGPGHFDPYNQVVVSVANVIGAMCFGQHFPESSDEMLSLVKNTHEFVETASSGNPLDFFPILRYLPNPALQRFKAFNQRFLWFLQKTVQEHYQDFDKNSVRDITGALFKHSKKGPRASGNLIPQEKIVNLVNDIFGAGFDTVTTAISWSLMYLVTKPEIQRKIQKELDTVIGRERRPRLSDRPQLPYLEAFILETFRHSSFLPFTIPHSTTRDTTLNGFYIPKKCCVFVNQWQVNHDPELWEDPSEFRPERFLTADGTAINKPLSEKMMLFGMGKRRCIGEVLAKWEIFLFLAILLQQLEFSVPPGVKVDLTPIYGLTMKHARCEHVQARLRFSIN
Chain of Cytochrome P450 3A4 (Homo sapiens) (P08684 whole entry, looked up): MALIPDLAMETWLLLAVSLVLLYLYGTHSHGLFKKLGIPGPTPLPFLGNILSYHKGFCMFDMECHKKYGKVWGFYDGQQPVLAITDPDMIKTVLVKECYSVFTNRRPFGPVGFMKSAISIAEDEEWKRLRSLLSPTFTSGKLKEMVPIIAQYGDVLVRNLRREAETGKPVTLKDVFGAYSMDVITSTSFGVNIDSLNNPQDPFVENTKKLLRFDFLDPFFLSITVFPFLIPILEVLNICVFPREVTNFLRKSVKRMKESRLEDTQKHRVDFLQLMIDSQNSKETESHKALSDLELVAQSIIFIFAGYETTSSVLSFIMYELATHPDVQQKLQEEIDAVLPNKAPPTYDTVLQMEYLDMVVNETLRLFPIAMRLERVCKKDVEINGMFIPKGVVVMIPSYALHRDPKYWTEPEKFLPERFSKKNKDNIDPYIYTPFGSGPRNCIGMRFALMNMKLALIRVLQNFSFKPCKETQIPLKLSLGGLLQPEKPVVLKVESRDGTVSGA
Chain of Voltage-gated inwardly rectifying potassium channel KCNH2 (Homo sapiens) (Q12809 whole entry, looked up): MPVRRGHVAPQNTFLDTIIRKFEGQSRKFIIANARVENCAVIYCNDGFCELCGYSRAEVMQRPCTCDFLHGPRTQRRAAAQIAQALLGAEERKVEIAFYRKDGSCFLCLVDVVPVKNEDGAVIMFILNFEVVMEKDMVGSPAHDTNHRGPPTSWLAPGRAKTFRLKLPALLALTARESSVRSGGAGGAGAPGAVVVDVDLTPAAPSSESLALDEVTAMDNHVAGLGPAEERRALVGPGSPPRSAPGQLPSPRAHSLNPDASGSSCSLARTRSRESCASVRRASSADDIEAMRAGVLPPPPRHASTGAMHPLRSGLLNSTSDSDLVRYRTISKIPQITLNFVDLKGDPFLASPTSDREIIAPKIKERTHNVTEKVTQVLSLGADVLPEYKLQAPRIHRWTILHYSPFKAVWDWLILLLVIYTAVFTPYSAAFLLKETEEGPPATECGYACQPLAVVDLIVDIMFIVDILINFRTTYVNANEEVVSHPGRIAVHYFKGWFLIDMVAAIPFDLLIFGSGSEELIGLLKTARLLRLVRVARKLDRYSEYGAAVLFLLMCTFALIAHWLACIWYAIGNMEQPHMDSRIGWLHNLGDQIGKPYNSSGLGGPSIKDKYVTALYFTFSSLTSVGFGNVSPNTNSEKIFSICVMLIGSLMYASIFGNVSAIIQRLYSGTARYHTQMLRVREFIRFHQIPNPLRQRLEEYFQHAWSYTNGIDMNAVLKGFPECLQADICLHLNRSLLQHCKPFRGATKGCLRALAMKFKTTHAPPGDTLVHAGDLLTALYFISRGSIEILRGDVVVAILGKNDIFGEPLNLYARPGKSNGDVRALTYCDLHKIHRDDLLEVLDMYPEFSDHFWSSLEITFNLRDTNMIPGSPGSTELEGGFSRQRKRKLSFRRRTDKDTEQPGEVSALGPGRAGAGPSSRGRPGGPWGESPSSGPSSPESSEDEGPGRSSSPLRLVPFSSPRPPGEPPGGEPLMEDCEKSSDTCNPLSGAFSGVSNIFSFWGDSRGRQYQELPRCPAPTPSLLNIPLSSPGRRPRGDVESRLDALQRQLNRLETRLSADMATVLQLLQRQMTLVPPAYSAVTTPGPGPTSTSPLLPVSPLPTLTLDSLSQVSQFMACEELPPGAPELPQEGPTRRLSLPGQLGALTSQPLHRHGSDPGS
Chain of Nuclear receptor subfamily 1 group I member 2 (Homo sapiens) (O75469 whole entry, looked up): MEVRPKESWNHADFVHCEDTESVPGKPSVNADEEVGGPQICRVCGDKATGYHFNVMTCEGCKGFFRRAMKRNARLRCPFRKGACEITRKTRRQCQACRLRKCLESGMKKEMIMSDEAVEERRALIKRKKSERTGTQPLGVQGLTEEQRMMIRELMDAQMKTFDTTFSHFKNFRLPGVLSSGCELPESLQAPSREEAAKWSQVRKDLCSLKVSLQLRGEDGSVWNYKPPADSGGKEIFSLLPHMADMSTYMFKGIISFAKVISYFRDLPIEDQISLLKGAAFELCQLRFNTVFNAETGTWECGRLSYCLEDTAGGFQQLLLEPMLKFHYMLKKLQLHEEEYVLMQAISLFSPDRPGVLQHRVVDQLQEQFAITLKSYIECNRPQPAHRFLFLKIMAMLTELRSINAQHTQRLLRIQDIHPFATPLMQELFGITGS

OCCOCCN1CCN(C(c2ccccc2)c2ccc(Cl)cc2)CC1 (stereo unspecified)
8.52 µM (active) and inactive: Potency [4]
53.8 µM (active) and inactive: Potency [1]
21.4 µM (active) and inactive: Potency [3]
inactive: Potency [2]

Cc1ccnc2c1NC(=O)c1cccnc1N2C1CC1
inactive: Potency [1] | Potency [2] | Potency [3] | Potency [4] | max activation [5] -1.62% | Potency [6] | Potency [7] | Potency [9] | Potency [11] | Potency [12]
33 µM (active) and inactive: Potency [10]
7.4 µM (active) and inactive: Potency [8]

CCn1cc(C(=O)O)c(=O)c2cc(F)c(N3CCNC(C)C3)c(F)c21 (stereo unspecified)
inactive: Potency [1] | Potency [2] | Potency [3] | Potency [4] | max activation [5] -0.533% | Potency [6] | Potency [7] | Potency [8] | Potency [13] | Potency [10] | Potency [12]

CCCNC(C)C(=O)Nc1ccccc1C (stereo unspecified)
active: Potency [8] 27.5 µM
inactive: Potency [1] | Potency [2] | Potency [3] | Potency [4] | max activation [5] -2.15% | Potency [6] | Potency [7] | Potency [9] | Potency [13] | Potency [10] | Potency [11] | Potency [12]

C/C=C/c1ccc(OCC)c(O)c1
active: Potency [9] 20 µM and 25.2 µM | Potency [13] 35.6 µM and 28.3 µM | Potency [10] 7.1 µM and 7.96 µM
inactive: Potency [1] | Potency [2] | Potency [3] | Potency [4] | Potency [8] | Potency [11]

CCCCCC(=O)O[C@]1(C(C)=O)CC[C@H]2[C@@H]3CCC4=CC(=O)CC[C@]4(C)[C@H]3CC[C@@]21C
active: Potency [1] 60.7 µM and 33.5 µM | Potency [3] 60.7 µM | Potency [4] 9.62 µM and 11.9 µM | Potency [9] 17.7 µM and 17.4 µM | Potency [13] 7.91 µM and 11 µM | Potency [11] 19.4 µM
6.28 µM (active) and inactive: Potency [8]
inactive: Potency [2] | Potency [10]

O
inactive: Potency [1] | Potency [2]

OCCN1CCNCC1
inactive: Potency [1] | Potency [2] | Potency [3] | Potency [4] | Potency [8] | Potency [9] | Potency [10] | Potency [11] | Potency [12]

CCCCCCCCCCCC[N+](C)(C)C
inactive: Potency [2] | Potency [3] | Potency [13] | Potency [10] | Potency [12]
active: Potency [1] 68.4 µM | Potency [4] 24.3 µM and 61.1 µM | Potency [8] 3.55 µM and 3.56 µM and 2.24 µM | Potency [11] 21.9 µM
inactive and 79.6 µM (active): Potency [9]

CC[C@@H](N)CO
inactive: Potency [1] | Potency [2] | Potency [3] | Potency [4] | Potency [8] | Potency [9] | Potency [13] | Potency [11] | Potency [12]

Cc1cc(C(C)(C)C)c(O)c(C(C)(C)C)c1
inactive: Potency [1] | Potency [2] | Potency [3] | Potency [4] | Potency [8] | Potency [9] | Potency [10] | Potency [11] | Potency [12]
35.7 µM (active) and inactive: Potency [13]

Cc1occc(=O)c1OC(=O)C(C)C
inactive: Potency [1] | Potency [2] | Potency [3] | Potency [4] | Potency [8] | Potency [9] | Potency [13] | Potency [10] | Potency [11] | Potency [12]

CC(C)(C)c1cc(C(C)(C)C)c(O)c(C(C)(C)C)c1
inactive: Potency [1] | Potency [2] | Potency [3] | Potency [8] | Potency [9] | Potency [10] | Potency [12]
68.6 µM (active) and inactive: Potency [4]
active: Potency [11] 7.76 µM
inactive and 35.6 µM (active): Potency [13]

CC(C)CCOCc1ccccc1
inactive: Potency [1] | Potency [2] | Potency [3] | Potency [4] | Potency [8] | Potency [9] | Potency [13] | Potency [11] | Potency [12]

Nc1nc2ccccc2[nH]1
inactive: Potency [1] | Potency [2] | Potency [3] | Potency [4] | Potency [9] | Potency [10] | Potency [11] | Potency [12]
active: Potency [8] 62.5 µM

CC(=O)CC(C)=O
inactive: Potency [1] | Potency [2] | Potency [3] | Potency [4] | Potency [8] | Potency [9] | Potency [13] | Potency [10] | Potency [11] | Potency [12]
